# Results filed as inconclusive are left out. Values without a mark were called inactive. Activity calls are given as the source filed them. Calls come from the whole dose curve; as a rule, active = well fitted cell-killing curve with a large enough effect; inconclusive = small, poorly fitted or top-dose-only effect, or effect the other way; inactive = flat fitted curve, though single readings scatter.
# System: OV90
# Assay: Primary qHTS to identify gynecologic anti-cancer compounds using libraries of approved drugs and bioactive compounds (AID 1345084); note: nearly all actives have a fitted effect of over 55% in size
# Settings: Gynecologic cancer cell panel viability, ATPlite luminescence, 48 h; series mostly up to 57.5 µM; activity change, negative = cytotoxicity: at the top concentration
# How it was run: (§1)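 Luminescence from the ATPlite ATP-monitoring reagent indicates viable cell number; lower signal means cytotoxicity. Cells received compound 16 h after seeding and were exposed for 48 h across five concentrations.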
# % is set by controls: 0 for no effect and ±100 for the full control effect; potency is the fitted concentration of half-maximal effect.
row,SMILES,"activity change, negative = cytotoxicity"
1,CCO[C@H]1CN(C2CCC(O)(c3ccc4c(c3)OCO4)CC2)C[C@@H]1NC(=O)CNC(=O)c1cccc(C(F)(F)F)c1 (stereo partly drawn),0.0307%
2,O=c1cc(N2CCOCC2)nc2c3ccccc3ccn12,4.2%
3,CC1OC(=O)C[C@@H]2C(C(=O)O)=CO[C@@H](O[C@H]3O[C@H](CO)[C@@H](O)[C@H](O)[C@H]3O)[C@H]12 (stereo partly drawn),1.42% [at 38.5 µM]
4,CC(C)c1ccccc1OC(=O)NCCc1ccc2ccccc2c1,0.0224%
5,CCOc1nc(NC(=O)Cc2cc(OC)ccc2OC)cc(N)c1C#N,3.41%
6,C=C(C)[C@@H]1CC[C@]2(C(=O)O)CC[C@]3(C(=O)O)[C@H](CCC4[C@@]5(C)CCC(=O)C(C)(C)C5CC[C@]43C)C12 (stereo partly drawn),0.128% [at 25.3 µM]
7,CN(c1ccc(NC(=O)Nc2ccccc2)cc1)S(=O)(=O)c1cnn(-c2ccc(F)cc2)c1,-2.03%
8,CC(C)n1c(=O)c(C(=O)NC2CC3CCC(C2)N3C[C@@H](O)CN(C)S(C)(=O)=O)cc2ccccc21 (stereo partly drawn),0.447%
9,C[C@@H](NC(=O)[C@H](O)c1cc(F)cc(F)c1)C(=O)N[C@@H]1C(=O)N(C)c2ccccc2-c2ccccc21,-9.4%
10,CC(=O)Nc1cccc(Nc2ncnc(N3CCC(OCc4ccc(OC(F)(F)F)cc4)CC3)n2)c1C,-1.44%
11,Cc1c(OCc2cccc(-c3ccc(C(=O)O)cc3)c2)cc2c(c1C)C(=O)C(C1CCCC1)C2 (stereo not drawn),5.57%
12,C=CC(C)(O)CC[C@@H]1[C@@]2(C)CCCC(C)(C)C2CC[C@@]1(C)O (stereo partly drawn),-6.76%
13,COc1ccc(C2(N(C)C(=O)c3ccc(NC(=O)c4ccco4)cc3)CCOCC2)cc1,6.8%
14,Cc1nc(Nc2cnn(C3CCNCC3)c2)nc2c1N(C)C(=O)c1cc3ccccc3cc1N2C,-5.15%
15,CC(C)(O)/C=C/C(=O)[C@](C)(O)[C@H]1[C@H](O)C[C@@]2(C)[C@@H]3CC=C4[C@@H](C[C@H](O[C@@H]5O[C@H](CO)[C@@H](O)[C@H](O)[C@H]5O)C(=O)C4(C)C)[C@]3(C)C(=O)C[C@]12C,-16.2% [at 25.3 µM]
16,Clc1ccc(Cn2c(Cc3ccccc3)nc3ccccc32)cc1,2.53%
17,CC/C=C\CC1C(=O)C=CC1(CCCCC1CCC(=O)O1)OC(C)=O (stereo not drawn),-1.08% [at 38.5 µM]
18,COCCN(C(=O)c1cc(OC)c(OC)c(OC)c1)c1nc(-c2ccccc2)cs1,4.25%
19,C=C1CC[C@@H]2[C@](C)(CO)[C@H](O)CC[C@@]2(C)[C@@H]1C/C=C1/C(=O)OCC1OC(=O)/C(=C/CO)C(O)C[C@@H]1C(=C)CC[C@@H]2[C@](C)(CO)[C@H](O)CC[C@]21C (stereo partly drawn),-8.16% [at 25.3 µM]
20,CCn1c(=O)n([C@H]2CCCN(c3nccc(-c4cc5ccccc5o4)n3)C2)c2ccccc21,-0.584%
21,NC(N)=N/N=C/c1ccccc1Cl,-11.1%
22,Nc1nc2c(nc(Br)n2[C@@H]2O[C@@H]3COP(=O)(O)O[C@H]3[C@H]2O)c(=O)[nH]1,10.3%
23,O=C(Nc1ccccc1)c1ccc(Nc2nnc(-c3ccc(O)cc3)c3ccccc23)cc1,-8.46%
24,O=C(Nc1nc2ccc([N+](=O)[O-])cc2s1)C1CCCCC1,9.62%

# System: PA-1
# Assay: as above
# Settings: Gynecologic cancer cell panel viability, ATPlite luminescence, 48 h; series mostly up to 57.5 µM; activity change, negative = cytotoxicity: at the top concentration
# How it was run: as §1
SMILES,Potency,"activity change, negative = cytotoxicity"
Cc1cc(Nc2nc(-c3ccccc3)nc3ccccc23)n[nH]1,10 µM (active),–
C=C1CC[C@@H]2[C@](C)(CO)[C@H](O)CC[C@@]2(C)[C@@H]1CC(O)C1=CCOC1=O (stereo partly drawn),–,-17.8% [at 38.5 µM]
CCCOc1ccc(CCc2nc3cc(-c4c(C)noc4C)ccc3n2CCN2CCOCC2)cc1,–,-7.93%
O=C(N[C@@H]1CCCc2c1cnn2-c1ccc(F)cc1F)c1ccccn1,–,-2.35%
O=C(O)c1ccc(N2C(=O)/C(=C/c3ccc(-c4ccc([N+](=O)[O-])cc4)o3)C=C2c2ccccc2)cc1,–,-4.41%
N#CC(CCCN1CCN(/N=C/c2cccnc2)CC1)(c1ccccc1)c1ccccc1,–,3.62%
CCOC(=O)C1(CCOc2ccccc2)CCN(Cc2ccc(O)c(Cl)c2)CC1,–,-8.72%
C/C=C/C=C/C=C/C(=O)O[C@@H]1C=C(CO)C(O)(C(=O)OC)[C@@]2(C)CCCC(C)(C)C12 (stereo partly drawn),–,3.26% [at 25.3 µM]
CCc1ccc(-c2nc(CSCC(=O)NCCc3ccccc3)c(C)o2)cc1,–,-9.86%
O=C(Nc1ccccc1Cl)c1cnc2ccc(C3CCNCC3)cn12,0.891 µM (active),–
CC(C)(C)Oc1ccc(OCC2Cc3ccccc3CN2C(=O)c2cccc3ccccc23)cc1 (stereo not drawn),–,-17.2%
C=C1C(=O)OC2CC(C)C(CCC(C)O)=CCC12 (stereo not drawn),–,-2.85%
S=C(c1ccc(-c2ccc(Cl)c(Cl)c2)o1)N1CCCCC1,–,2.16%
CC(C)(O)C(=O)N1CCN(c2ccc(C(F)(F)F)c(C3=C(c4c[nH]c5ccccc45)C(=O)NC3=O)c2)CC1,–,-3.94%
COCC(c1ccc(C(F)(F)F)cc1)N1CCN(C2(C)CCN(C(=O)c3c(C)ncnc3C)CC2)CC1C (stereo not drawn),–,0.704%
CCO[C@H]1CN(C2CCC(O)(c3ccc4c(c3)OCO4)CC2)C[C@@H]1NC(=O)CNC(=O)c1cccc(C(F)(F)F)c1 (stereo partly drawn),–,20%
O=c1cc(N2CCOCC2)nc2c3ccccc3ccn12,–,-26.2%
CC1OC(=O)C[C@@H]2C(C(=O)O)=CO[C@@H](O[C@H]3O[C@H](CO)[C@@H](O)[C@H](O)[C@H]3O)[C@H]12 (stereo partly drawn),–,-0.579% [at 38.5 µM]
CC(C)c1ccccc1OC(=O)NCCc1ccc2ccccc2c1,–,0.371%
CCOc1nc(NC(=O)Cc2cc(OC)ccc2OC)cc(N)c1C#N,–,-7.55%

SMILES,Potency,"activity change, negative = cytotoxicity"
C=C(C)[C@@H]1CC[C@]2(C(=O)O)CC[C@]3(C(=O)O)[C@H](CCC4[C@@]5(C)CCC(=O)C(C)(C)C5CC[C@]43C)C12 (stereo partly drawn),–,-0.478% [at 25.3 µM]
CN(c1ccc(NC(=O)Nc2ccccc2)cc1)S(=O)(=O)c1cnn(-c2ccc(F)cc2)c1,–,-6.72%
CC(C)n1c(=O)c(C(=O)NC2CC3CCC(C2)N3C[C@@H](O)CN(C)S(C)(=O)=O)cc2ccccc21 (stereo partly drawn),–,5.2%
C[C@@H](NC(=O)[C@H](O)c1cc(F)cc(F)c1)C(=O)N[C@@H]1C(=O)N(C)c2ccccc2-c2ccccc21,–,-12.5%
CC(=O)Nc1cccc(Nc2ncnc(N3CCC(OCc4ccc(OC(F)(F)F)cc4)CC3)n2)c1C,–,-16.6%
Cc1c(OCc2cccc(-c3ccc(C(=O)O)cc3)c2)cc2c(c1C)C(=O)C(C1CCCC1)C2 (stereo not drawn),–,6.21%
C=CC(C)(O)CC[C@@H]1[C@@]2(C)CCCC(C)(C)C2CC[C@@]1(C)O (stereo partly drawn),–,17%
COc1ccc(C2(N(C)C(=O)c3ccc(NC(=O)c4ccco4)cc3)CCOCC2)cc1,–,-16.6%
Cc1nc(Nc2cnn(C3CCNCC3)c2)nc2c1N(C)C(=O)c1cc3ccccc3cc1N2C,–,-18%
CC(C)(O)/C=C/C(=O)[C@](C)(O)[C@H]1[C@H](O)C[C@@]2(C)[C@@H]3CC=C4[C@@H](C[C@H](O[C@@H]5O[C@H](CO)[C@@H](O)[C@H](O)[C@H]5O)C(=O)C4(C)C)[C@]3(C)C(=O)C[C@]12C,–,7.39% [at 25.3 µM]
Clc1ccc(Cn2c(Cc3ccccc3)nc3ccccc32)cc1,–,-13.3%
CC/C=C\CC1C(=O)C=CC1(CCCCC1CCC(=O)O1)OC(C)=O (stereo not drawn),–,-6.15% [at 38.5 µM]
COCCN(C(=O)c1cc(OC)c(OC)c(OC)c1)c1nc(-c2ccccc2)cs1,–,9.14%
C=C1CC[C@@H]2[C@](C)(CO)[C@H](O)CC[C@@]2(C)[C@@H]1C/C=C1/C(=O)OCC1OC(=O)/C(=C/CO)C(O)C[C@@H]1C(=C)CC[C@@H]2[C@](C)(CO)[C@H](O)CC[C@]21C (stereo partly drawn),–,-24% [at 25.3 µM]
CCn1c(=O)n([C@H]2CCCN(c3nccc(-c4cc5ccccc5o4)n3)C2)c2ccccc21,–,2.83%
NC(N)=N/N=C/c1ccccc1Cl,–,-1.17%
Nc1nc2c(nc(Br)n2[C@@H]2O[C@@H]3COP(=O)(O)O[C@H]3[C@H]2O)c(=O)[nH]1,–,3.25%
O=C(Nc1ccccc1)c1ccc(Nc2nnc(-c3ccc(O)cc3)c3ccccc23)cc1,–,1.13%
O=C(Nc1nc2ccc([N+](=O)[O-])cc2s1)C1CCCCC1,–,4.67%
